Bioassay records: PubChem BioAssay, Broad Institute
Shown are actives, neighbours in structure and some others; about 2.3% of the full set was active somewhere.
PDI turbidity – inhibitors of human protein disulfide isomerase | P07237 | PDI insulin aggregation turbidity, A650, 90 min | inhibition, % at 10 µM | 350,000 compounds, 0.052% hits | AID 588391;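 active = mean inhibition across replicates of 30% or more, whatever share of single replicates reach that level; inconclusive = mean inhibition below 30% while every single replicate reaches 30%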
Target sequence (P07237 whole entry, looked up): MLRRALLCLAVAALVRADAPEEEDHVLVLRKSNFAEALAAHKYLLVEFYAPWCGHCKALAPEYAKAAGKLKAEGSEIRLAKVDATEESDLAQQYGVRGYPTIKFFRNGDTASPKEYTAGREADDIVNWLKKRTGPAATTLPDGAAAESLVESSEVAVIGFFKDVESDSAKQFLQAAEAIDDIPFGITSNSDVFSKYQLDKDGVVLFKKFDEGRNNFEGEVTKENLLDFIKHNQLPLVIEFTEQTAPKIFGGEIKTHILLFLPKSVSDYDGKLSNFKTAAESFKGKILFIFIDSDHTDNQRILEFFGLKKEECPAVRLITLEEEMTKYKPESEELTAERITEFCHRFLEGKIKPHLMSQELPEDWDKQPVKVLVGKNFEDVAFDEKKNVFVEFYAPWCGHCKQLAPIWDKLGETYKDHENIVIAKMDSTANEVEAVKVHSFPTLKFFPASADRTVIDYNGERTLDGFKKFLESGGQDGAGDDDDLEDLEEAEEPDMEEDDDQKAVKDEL
DENV2 CPE – protects cells from dengue virus 2 cytopathic effect; DENV2-infected cells, cytopathic effect rescue, plate reader; CPE inhibition, % at 9.99 µM; 350,000 compounds, 1.7% hits; in the data active = CPE inhibition above about 20%, passing the limit was not always enough; inconclusive = no clear call, values can overlap the other calls; tested in BHK-21 cells;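 also: 0% = median of neutral control wells and 100% = median of positive control wells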
Rtt109 Vps75 – blocks Candida albicans Rtt109/Vps75 acetyltransferase activity. Q5AAJ8. purified Rtt109/Vps75, ThioGlo CoA-SH fluorescence, 4 h. inhibition, % at 34.9 µM. 330,000 compounds, 0.16% hits. AID 540336;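 active = inhibition of at least 50% in every replicate; inconclusive = best replicate reaches 50% inhibition but some replicates fall short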
SIRT5 block – blocks human SIRT5 desuccinylation of peptide; inhibition, % at 15 µM; Purified SirT5, succinyl-peptide AMC, trypsin-coupled fluorescence; Q9NXA8; 330,000 compounds, 1.1% hits; in the data active = inhibition above about 15%; inconclusive = no clear call, values can overlap the other calls
ERp5 block – ERp5 (human) disulfide isomerase inhibition; Q15084; ERp5 insulin aggregation, absorbance 650 nm, 90 min; inhibition, % at 9.99 µM; 350,000 compounds, 0.05% hits; AID 651711;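 active = mean replicate inhibition above about 25%, with every replicate also reaching it, limit read from the data, passing the limit was not always enough; inconclusive = only one of those two criteria met; inactive = neither criterion met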
Starred values were filed as active, the others as inactive; ? = inconclusive; . = no result shown; ! = repeats disagree.

SMILES	PDI turbidity	DENV2 CPE	Rtt109 Vps75	SIRT5 block	ERp5 block
Cc1noc(C)c1NC(=O)Nc1ccc2c(c1)C(=O)N([C@H](C)CO)C[C@H](C)[C@@H](CN(C)C(=O)Nc1ccc(C(F)(F)F)cc1)OCCCC[C@H](C)O2	.	-16	.	21*	-6
CCC(=O)N(C)C[C@@H]1Oc2cc(C#CC3CCCCC3)ccc2S(=O)(=O)N([C@@H](C)CO)C[C@@H]1C	.	-8	.	3	-4
C[C@@H]1CN([C@H](C)CO)C(=O)c2ccccc2-c2ccccc2CO[C@@H]1CN(C)C(=O)CCN(C)C	.	3	.	-3	7
Cc1ccc(S(=O)(=O)Nc2ccc3c(c2)C(=O)N([C@@H](C)CO)C[C@@H](C)[C@@H](CN(C)Cc2ccc(-c4ccccc4)cc2)O3)cc1	.	4	.	17*	-10
O=C(C[C@@H]1C[C@H]2c3cc(NC(=O)c4ccc5c(c4)OCO5)ccc3O[C@H]2[C@H](CO)O1)NCc1cccnc1	.	6	.	12	-1
COc1ccc2c3c(n(C)c2c1)[C@@H](CO)N(C(=O)C1CC1)CC31CCN(C(=O)CN(C)C)CC1	.	23*	.	0	1
CN(CC(=O)Nc1c(Cl)cccc1Cl)C(=O)c1ccccc1SCC(=O)N1CCCC1	1	-5	1	1	-1
CN=C(Nc1cc(C)nn1-c1ccccc1)c1ccccc1	0	-11	3	-7	3
COCC(=O)N(C)C[C@@H]1Oc2cc(C#CC(C)(C)O)ccc2S(=O)(=O)N([C@H](C)CO)C[C@@H]1C	.	11	.	-1	61*
CCCC(=O)N1CC2(C1)CN(S(C)(=O)=O)[C@H](CO)c1c2c2ccc(OC)cc2n1C	.	0	.	-4	-4
O=C(CN1C(=O)NC2(CCCC2)C1=O)Nc1cc(C(F)(F)F)ccc1N1CCCCC1	-11	-4	1	-5	34*
CCC(=O)N1C[C@@H](C)[C@@H](OC)CN(C)C(=O)c2ccc(NC(=O)NC(C)C)cc2OC[C@@H]1C	.	0	.	2	-3
Cc1ccc(Cn2c(O)c(N=NC(=S)Nc3ccccc3F)c3ccccc32)cc1	0	-10	-3	18*	6
CCN1CCN(C(=O)CN(CC)S(=O)(=O)c2ccc3ccccc3c2)CC1	-1	-4	10	23*	3
Cc1noc(C)c1NC(=O)N(C)C[C@H]1OCCCC[C@@H](C)Oc2ccc(NC(=O)NC3CCCCC3)cc2C(=O)N([C@H](C)CO)C[C@@H]1C	.	18	.	.	1
COc1ccc(S(=O)(=O)N(C)C[C@H]2Oc3ccc(NC(=O)NC4CCCCC4)cc3C(=O)N([C@@H](C)CO)C[C@@H]2C)cc1	.	3	.	19*	-10
O=C(CN1CCOCC1)NCC[C@@H]1CC[C@@H](NC(=O)Nc2ccc(F)cc2)[C@H](CO)O1	.	11	.	16*	-4
CCCCCCCCCn1c2c(c(=N)c3c1CCC3)CCCC2	-3	.	?	.	.
CCCC(=O)Nc1ccc2c(c1)C(=O)N(C)C[C@@H](OC)[C@H](C)CN(Cc1cncnc1)[C@@H](C)CO2	.	8	.	-6	0
CCC(=O)Nc1ccc2c(c1)OC[C@@H](C)N(C(C)=O)C[C@H](C)[C@H](OC)CN(C)C2=O	.	27*	.	-3	0
O=C(Nc1ccccc1C(F)(F)F)C(O)(c1ccccc1)C1CCCCC1 (stereo not given)	1	50*	-11	.	6
C[C@H](CO)N1C[C@H](C)[C@H](CN(C)Cc2ccc(-c3ccccc3)cc2)Oc2ccc(N(C)C)cc2C1=O	.	-1	.	-1	2
CCCNC(=O)C[C@H]1CC[C@@H]2[C@H](COc3ccc(NS(=O)(=O)c4ccccc4C)cc3C(=O)N2C)O1	.	8	.	-5	-7
CC1CCc2sc(C(=O)NN=C3CCCC3)cc2C1 (stereo not given)	-5	52*	.	-3	-9
COc1ccccc1-c1csc(C(C)(O)c2ccccc2)n1 (stereo not given)	-13	-10	.	16*	5
SMILES	PDI turbidity	DENV2 CPE	Rtt109 Vps75	SIRT5 block	ERp5 block
C[C@@H]1CN([C@H](C)CO)C(=O)c2cc(-c3ccccc3)cnc2O[C@@H]1CN(C)C(=O)c1ccccc1F	.	105*	.	-3	5
C[C@H](CO)N1C[C@H](C)[C@H](CN(C)S(=O)(=O)c2ccc(F)cc2)OCCCC[C@H](C)Oc2ccc(NS(C)(=O)=O)cc2C1=O	.	20	.	1	-1
CN1CCN(c2ncnc3c2ncn3[C@H]2CN(Cc3ccc(Cl)cc3)C[C@@H](CO)O2)CC1	7	35*	.	.	9
CC(=O)N1[C@H](CO)[C@@H](c2ccc(C3=CCCCC3)cc2)[C@@H]1CNC(=O)CN(C)C	.	22*	.	-1	6
C[C@H]1CN([C@@H](C)CO)C(=O)c2cc(NS(C)(=O)=O)ccc2O[C@H]1CN(C)CC1CC1	.	-3	.	-3	-3
CC(C)NC(=O)N1[C@@H](CO)[C@@H]2c3ccccc3N(C(=O)Nc3ccc(Cl)cc3)C[C@@H]21	.	-3	.	0	1
C[C@@H]1CN([C@@H](C)CO)C(=O)Cc2cc(NC(=O)CCCCCC(=O)Nc3ccccc3N)ccc2O[C@H]1CN(C)CC1CC1	.	21*	.	1	-6
C[C@@H]1CN([C@@H](C)CO)C(=O)c2cc(NC(=O)CCC(F)(F)F)ccc2O[C@@H]1CN(C)C(=O)Nc1ccc2c(c1)OCO2	.	31*	.	-1	1
CC=Cc1ccc2n(c1=O)C[C@@H]1[C@@H](CO)[C@H](C(=O)NCc3ccccc3)N(CC)[C@H]21 (mixture of isomers)	.	38*	.	2	8
C[C@H](CO)N1C[C@H](C)[C@@H](CN(C)S(=O)(=O)c2ccc(F)cc2)Oc2cc(C3=CCCCC3)ccc2S1(=O)=O	.	10	.	19*	0
Cc1cc(S(=O)(=O)N2CCN=C2c2ccccc2)c(C)cc1Cl	-2	3	3	21*	-8
O=C(C[C@@H]1CC[C@@H](NC(=O)c2ccc3c(c2)OCO3)[C@@H](CO)O1)NCc1ccc(F)cc1	.	-6	.	4	-4
O=C(NCC[C@H]1CC[C@H](NC(=O)C2CCCC2)[C@H](CO)O1)c1ccc(F)cc1	.	-10	.	7	-1
C[C@@H]1CN([C@@H](C)CO)C(=O)c2cc(NC(=O)Cn3cnnn3)ccc2O[C@@H]1CN(C)C(=O)Nc1ccc(F)cc1	.	0	.	4	-9
C[C@H](CO)N1C[C@H](C)[C@H](CN(C)Cc2ccc3c(c2)OCO3)Oc2ccc(NS(=O)(=O)c3ccc(Cl)cc3)cc2CC1=O	.	-5	.	3	10
